Out of some 5,500 compounds screened, about 2,000 (36%) were called active. About 18% were inconclusive and are not listed. Cut-off read from the data, not from the text of the source: active = normalized growth mostly below about 0.91 (no sharp cut-off); inconclusive = no clear call, values can overlap the other calls; inactive = mostly above about 0.92. This is one part of the list.
Assay: chemical genetic growth profiling, strain panel (AID 1159580);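 note: tested at 20 µM; growth read once vehicle control cultures reached saturation at 30 °C; 1 = growth at the plate median or of vehicle wells; lower values mean less growth of the strain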
Conditions: S. cerevisiae deletion strains, growth OD

Measured: normalized growth

O=C(O)c1cc(O)c2c(c1)C(=O)c1cc(O)cc(O)c1C2=O
active: locus YDL185W, strain tfp1, stronger effect = lower value 0.842 | locus YDR502C, strain sam2, stronger effect = lower value 0.903 | locus YER110C, stronger effect = lower value 0.881 | locus YHR030C, strain SLT2, stronger effect = lower value 0.913 | locus YIL125W, strain kgd1, stronger effect = lower value 0.915 | locus YJL168C, strain set2, stronger effect = lower value 0.912 | locus YKL068W, stronger effect = lower value 0.913 | locus YKL085W, strain MDH1 (second series), stronger effect = lower value 0.888 | locus YKL085W, strain MDH1, stronger effect = lower value 0.888 | locus YKR001C, strain vps1, stronger effect = lower value 0.838 | locus YLR418C, strain cdc73, stronger effect = lower value 0.766 | locus YML032C, strain rad52, stronger effect = lower value 0.899 | locus YML124C, strain tub3, stronger effect = lower value 0.93 | locus YNL250W, strain rad50, stronger effect = lower value 0.863 | locus YNL298W, strain CLA4, stronger effect = lower value 0.894 | locus YOR144C, strain elg1, stronger effect = lower value 0.91 | locus YPR167C, strain met16, stronger effect = lower value 0.91
inactive: locus YBR021W, strain FUR4, stronger effect = lower value 0.97 | locus YBR229C, strain ROT2, stronger effect = lower value 0.92 | locus YCL029C, strain bik1, stronger effect = lower value 0.932 | locus YDL035C, strain GPR1, stronger effect = lower value 0.908 | locus YDL074C, strain BRE1, stronger effect = lower value 0.933 | locus YDL101C, strain DUN1, stronger effect = lower value 0.931 | locus YDL192W, strain arf1, stronger effect = lower value 0.926 | locus YDR101C, strain arx1, stronger effect = lower value 0.948 | locus YDR150W, strain NUM1, stronger effect = lower value 0.939 | locus YDR162C, strain NBP2, stronger effect = lower value 0.873 | locus YDR318W, strain mcm21, stronger effect = lower value 0.93 | locus YDR388W, stronger effect = lower value 0.938 | locus YEL061C, strain CIN8, stronger effect = lower value 0.934 | locus YER155C, strain BEM2, stronger effect = lower value 0.968 | locus YER167W, strain BCK2, stronger effect = lower value 0.939 | locus YGL078C, strain dbp3, stronger effect = lower value 0.954 | locus YGL086W, strain mad1, stronger effect = lower value 0.971 | locus YGL248W, strain PDE1, stronger effect = lower value 0.956 | locus YGR135W, strain pre9, stronger effect = lower value 0.923 | locus YGR252W, strain gcn5, stronger effect = lower value 0.816 | locus YHR079C, strain IRE1 (second series), stronger effect = lower value 0.949 | locus YHR094C, strain hxt1, stronger effect = lower value 0.938 | locus YHR129C, strain ARP1, stronger effect = lower value 0.957 | locus YHR200W, strain rpn10, stronger effect = lower value 0.939 | locus YIL066C, strain RNR3, stronger effect = lower value 0.923 | locus YIL073C, strain SPO22, stronger effect = lower value 0.914 | locus YIR030C, strain dcg1, stronger effect = lower value 0.939 | locus YJL095W, strain BCK1, stronger effect = lower value 0.945 | locus YJL134W, strain LCB3, stronger effect = lower value 0.95 | locus YJL187C, strain SWE1 (second series), stronger effect = lower value 0.952 | locus YJR043C, strain POL32, stronger effect = lower value 0.864 | locus YKL009W, strain mrt4, stronger effect = lower value 0.967 | locus YKL190W, strain CNB1, stronger effect = lower value 0.95 | locus YLR039C, strain RIC1, stronger effect = lower value 0.879 | locus YLR058C, strain SHM2, stronger effect = lower value 0.91 | locus YLR102C, strain apc9, stronger effect = lower value 0.945 | locus YLR262C, strain YPT6, stronger effect = lower value 0.814 | locus YLR268W, strain sec22, stronger effect = lower value 0.938 | locus YLR330W, strain CHS5, stronger effect = lower value 0.926 | locus YLR342W, strain FKS1 (second series), stronger effect = lower value 0.921 | locus YLR371W, strain rom2, stronger effect = lower value 0.945 | locus YML016C, strain PPZ1, stronger effect = lower value 0.944 | locus YMR078C, strain ctf18, stronger effect = lower value 0.939 | locus YMR223W, strain ubp8, stronger effect = lower value 0.92 | locus YMR307W, strain GAS1, stronger effect = lower value 0.872 | locus YNL067W, strain RPL9B, stronger effect = lower value 0.977 | locus YNL153C, strain GIM3, stronger effect = lower value 0.955 | locus YNL233W, strain BNI4, stronger effect = lower value 0.95 | locus YNL271C, strain bni1, stronger effect = lower value 0.93 | locus YNL307C, strain MCK1, stronger effect = lower value 0.931 | locus YNL322C, strain KRE1, stronger effect = lower value 0.94 | locus YNR052C, strain pop2, stronger effect = lower value 0.977 | locus YOL006C, strain TOP1, stronger effect = lower value 1.02 | locus YOL012C, strain htz1 0.738 | locus YOL147C, strain pex11, stronger effect = lower value 0.939 | locus YOR061W, strain CKA2, stronger effect = lower value 0.916 | locus YOR069W, strain VPS5, stronger effect = lower value 0.957 | locus YOR136W, strain idh2, stronger effect = lower value 0.929 | locus YOR184W, strain ser1, stronger effect = lower value 0.893 | locus YOR316C, strain cot1, stronger effect = lower value 0.94 | locus YPL241C, strain CIN2, stronger effect = lower value 0.943 | locus YPR119W, strain clb2, stronger effect = lower value 0.951 | locus YPR141C, strain kar3, stronger effect = lower value 0.916 | locus YPR163C, strain tif3, stronger effect = lower value 0.938 | strain wtn01, stronger effect = lower value 0.948

Source: PubChem BioAssay AID1159580 (chemical genetic matrix, 2015)
